Nine molecules from PubChem BioAssay (Tox21) can be followed below.

A short description of test [1]: qHTS assay for small molecule agonists of the p53 signaling pathway (AID 651631; calls by dose curve; further: nearly all actives have a fitted effect of over 15% in size). The gist of the method:
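p53RE-bla HCT-116 cells; compounds 16 h, 37 °C; LiveBLAzer B/G FRET substrate 2 h RT; fluorescence intensity read-out, qHTS format.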

The nature of test [2]: qHTS assay for small molecule agonists of the p53 signaling pathway - cell viability (AID 651633; calls by dose curve; further: nearly all actives have a fitted effect of over 30% in size; further: potency means the concentration at half of the fitted maximal effect). The procedure, abridged:
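p53RE-bla cells, seeded at 4,000 per well and rested 5 h at 37 C/5% CO2, received compounds in DMSO for 16 h at 37 C. CellTiter-Glo was then added, and luminescence was read after 30 min at room temperature to gauge cytotoxicity.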
For orientation: Quantitative high-throughput screening tests each substance at several concentrations.

The nature of test [3]: qHTS assay for small molecule disruptors of the mitochondrial membrane potential - cell viability (AID 720634; calls by dose curve; further: nearly all actives have a fitted effect of over 20% in size; further: potency means the concentration at half of the fitted maximal effect). The gist of the method: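 After overnight attachment at 37 C, HepG2 cells received compound or DMSO vehicle for 1 hr. Viability is then taken from ATP-driven luminescence following a 30 min room-temperature CellTiter-Glo step.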
Test [4] in a line: qHTS assay to test for compound auto fluorescence at 590 nm (red) in HepG2 cells (AID 720674). The procedure, abridged: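 Rose Bengal sodium served as the red fluorophore standard. HepG2 monolayers (overnight attachment, MEM with 10% FBS) were exposed to test compounds for 1 hr at 37 C and read at Ex 540/Em 590 nm.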
Test [5] can be described thus: qHTS assay to test for compound auto fluorescence at 535 nm (green) in HepG2 cells (AID 720675).
Test [6] in a line: qHTS assay to test for compound auto fluorescence at 590 nm (red) in HEK293 cells (AID 720679). The gist of the method:
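Red channel, Ex/Em 540/590nm; signal expressed as equivalency to Rose Bengal sodium. HEK293, 2,000 cells/well, 10% dialyzed FBS; 23 nL compound pinned after 4-5 hr attachment; overnight 37C/5% CO2 before reading.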

Test [7] is described as follows: qHTS assay to test for compound auto fluorescence at 535 nm (green) in HEK293 cells (AID 720680).
A short description of test [8]: qHTS assay to test for compound auto fluorescence at 460 nm (blue) in HEK293 cell free culture (AID 720681). The procedure, abridged:
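Test compounds were pinned into cell-free culture medium (DMEM with 10% FBS) and fluorescence was read directly at Ex/Em 405/460 nm. Signals were expressed as fluorescence equivalents of triamterene, with DMSO vehicle as control.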

A short description of test [9]: qHTS assay to test for compound auto fluorescence at 535 nm (green) in HEK293 cell free culture (AID 720682). The procedure, abridged:
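Cell-free medium (DMEM, 10% FBS) receives compound or DMSO by pintool. Plate read directly at Ex 485/Em 535 nm. Signal converted to fluorescein equivalency.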

The nature of test [10]: qHTS assay to test for compound auto fluorescence at 590 nm (red) in HEK293 cell free culture (AID 720683). The procedure, abridged: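 Tox21 10K library compounds were pinned into cell-free DMEM with 10% FBS and fluorescence was read at excitation 540 nm. Activity is expressed as Rose Bengal sodium equivalency.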
Test [11] in a line: qHTS assay to test for compound auto fluorescence at 590 nm (red) in HepG2 cell free culture (AID 720684). The procedure, abridged: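 Measured in medium alone (MEM containing 10% FBS) following pintool addition of compound; emission at 590 nm with 540 nm excitation, referenced to Rose Bengal sodium.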
A short description of test [12]: qHTS assay to test for compound auto fluorescence at 460 nm (blue) in HepG2 cell free culture (AID 720685). The procedure, abridged:
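Compound (23 nL) or DMSO pinned into cell-free MEM with 10% FBS; blue fluorescence read at 405/460 nm excitation/emission, expressed as auto-fluorescence equivalency to triamterene.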

Test [13] in a line: qHTS assay to test for compound auto fluorescence at 535 nm (green) in HepG2 cell free culture (AID 720686).
A short description of test [14]: qHTS assay to test for compound auto fluorescence at 460 nm (blue) in HepG2 cells (AID 720687). The procedure, abridged:
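Cells (2,000/well in MEM with 10% FBS) attached overnight at 37 C, then were exposed to compound or DMSO for 1 hr at 37 C, 5% CO2. Fluorescence read at Ex/Em 405/460 nm, expressed as triamterene-equivalent signal.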

Test [15] concerns the target Glucocorticoid receptor (Homo sapiens) (UniProt P04150). Briefly: qHTS assay to identify small molecule agonists of the glucocorticoid receptor (GR) signaling pathway (AID 720691; active means well fitted activation curve with a large enough effect in the signal ratio in the repeat runs, not every such curve was filed as active; the % refers to the signal ratio; further: potency means the concentration at half of the fitted maximal effect). The gist of the method: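 Agonist mode in a HeLa line carrying a GRE-controlled beta-lactamase reporter. Compounds act for 18 h at 37 C before a 2 h room-temperature FRET substrate step and fluorescence reading.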

For test [16] the target is unchanged. Briefly: qHTS assay to identify small molecule antagonists of the glucocorticoid receptor (GR) signaling pathway (AID 720692; active means well fitted inhibition curve with a large enough effect in the signal ratio in the repeat runs, not every such curve was filed as active; the % refers to the signal ratio). The gist of the method:
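Cells plated, rested 4 h at 37 C/5% CO2; compounds in DMSO pin-transferred; dexamethasone added to 5 nM final; 18 h at 37 C; B/G FRET substrate added, 2 h room temperature; fluorescence measured.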

The nature of test [17]: qHTS assay for small molecules that induce genotoxicity in human embryonic kidney cells expressing luciferase-tagged ATAD5 (AID 651632). Further: nearly all actives have a fitted effect of over 15% in size. The gist of the method: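 Increased luciferase signal from ATAD5-tagged reporter cells indicates DNA-damage-driven ATAD5 induction. HEK293T cells are treated for 16 hr at 37C before detection with Amplite.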
The nature of test [18]: qHTS assay for small molecule disruptors of the mitochondrial membrane potential (AID 720635). Further: potency means the concentration at half of the fitted maximal effect. The procedure, abridged:
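HepG2 cells (2,000/well) attached overnight at 37C, then took compound for 1 hr at 37C, 5% CO2. Mito-MPS dye was added for 30 min; fluorescence was read at 490/535 nm (monomers) and 540/590 nm (aggregates).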

A short description of test [19]: qHTS assay to test for compound auto fluorescence at 460 nm (blue) in HEK293 cells (AID 720678). The gist of the method: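 Blue read-out at excitation 405 nm and emission 460 nm follows overnight compound exposure of HEK293 cells at 37C in 5% CO2. Activity is given as auto fluorescence equivalency to triamterene.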
Test [20] can be described thus: qHTS assay for small molecules that induce genotoxicity in human embryonic kidney cells expressing luciferase-tagged ATAD5 - cell viability (AID 651634; calls by dose curve; further: nearly all actives have a fitted effect of over 25% in size). The procedure, abridged:
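Cytotoxicity counterscreen in HEK293T cells bearing an ATAD5-luciferase reporter: live-cell protease activity measured by CellTiter-Fluor fluorescence after 15.5 hr compound exposure.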

Where “and” joins values, the source holds several entries; their conditions need not be identical. Identical values can stand only once. Results filed as inconclusive are left out. More than one record can exist for a structure, and the calls need not agree. Calls of active or inactive are those of the source. Unless noted, the call rests on the fitted dose curve; in most records, active means well fitted curve in the direction sought with a large enough effect in the repeat runs; inconclusive means weak or mixed curves; inactive means no such curve, though single readings can be large; an effect the other way counts as inactive or inconclusive.

Sequence of Glucocorticoid receptor (Homo sapiens) (P04150 whole entry, looked up): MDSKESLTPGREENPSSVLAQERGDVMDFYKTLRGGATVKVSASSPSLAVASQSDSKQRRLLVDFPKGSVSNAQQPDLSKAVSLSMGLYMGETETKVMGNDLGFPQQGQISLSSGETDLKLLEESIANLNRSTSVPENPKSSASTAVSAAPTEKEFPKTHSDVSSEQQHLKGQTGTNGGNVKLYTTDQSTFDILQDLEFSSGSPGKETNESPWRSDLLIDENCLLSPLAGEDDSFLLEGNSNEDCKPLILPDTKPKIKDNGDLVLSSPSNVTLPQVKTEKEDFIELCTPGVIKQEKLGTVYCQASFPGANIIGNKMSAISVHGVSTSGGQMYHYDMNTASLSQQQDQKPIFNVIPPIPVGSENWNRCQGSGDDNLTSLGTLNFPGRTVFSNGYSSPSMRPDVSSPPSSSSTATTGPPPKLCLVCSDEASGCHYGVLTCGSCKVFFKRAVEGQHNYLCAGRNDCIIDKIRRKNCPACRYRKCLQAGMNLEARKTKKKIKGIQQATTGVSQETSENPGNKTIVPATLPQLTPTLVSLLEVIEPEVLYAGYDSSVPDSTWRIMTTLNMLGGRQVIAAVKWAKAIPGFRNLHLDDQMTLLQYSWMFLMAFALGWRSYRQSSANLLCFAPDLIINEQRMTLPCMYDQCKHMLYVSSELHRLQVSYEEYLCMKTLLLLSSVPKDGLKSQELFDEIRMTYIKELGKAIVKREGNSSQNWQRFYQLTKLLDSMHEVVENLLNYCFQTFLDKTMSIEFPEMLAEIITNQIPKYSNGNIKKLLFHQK

Consider `Cc1ccnc2c1NC(=O)c1cccnc1N2C1CC1`, for which the Potency result in test [1], in test [2], in [3], in test [5], in test [7] and in [8] was “inactive” throughout. For the same molecule, the Potency result in test [9], in [12], in [13], in test [14], in test [15] and in test [16] was “inactive” each time. Moreover, the result in [4], in test [6], in [10] and in test [11] was inactive.

As to `CCCCCCCCCCCCc1ccccc1O`, the Potency entry in test [17], in [3], in [5], in test [19], in test [7] and in test [8] was “inactive” each time. Besides, the Potency entry in test [9], in test [12], in test [13] and in test [14] was “inactive” throughout. Also, the Potency in [2] was 26.9 µM (active) and 24.3 µM (active); in test [18] it was 2.14 µM (active) and 2.43 µM (active). The molecule was classed as inactive in test [4], in test [6], in test [10] and in test [11].

Consider `Oc1ccc(Cl)cc1Cc1cc(Cl)ccc1O`, for which the Potency result in test [17], in test [20], in [5], in test [19], in [7] and in test [8] was “inactive” in each case. Further, the Potency result in test [9], in [12], in test [13] and in test [14] was “inactive” in each case. Moreover, the Potency in [2] was 18.8 µM (active) and 55.5 µM (active) and 43.3 µM (active); in test [3] it was 6.68 µM (active) and 221 nM (active); in test [18], 1.88 µM (active) and 1.24 µM (active) and 1.22 µM (active). Besides, the molecule was classed as inactive in test [4], in [6] and in [10].

As to `CC(C)(C)c1cc(C(C)(C)C)c(O)c(C(C)(C)C)c1`, the Potency entry in test [17], in test [3], in test [5], in test [19], in [7] and in test [8] was “inactive” in each case. The Potency entry in test [9], in test [12], in test [13], in test [15] and in test [16] was “inactive” each time. The Potency in test [2] was 34.4 µM (active); in test [18] it was 17.2 µM (active) and 27.3 µM (active). Also, the result in test [4], in test [6] and in [10] was inactive.

For `CCC(C)(C)C(=O)O[C@H]1C[C@@H](C)C=C2C=C[C@H](C)[C@H](CC[C@@H]3C[C@@H](O)CC(=O)O3)[C@H]21`, the Potency entry in test [17], in test [20], in test [5], in [19], in [7] and in [8] was “inactive” each time. For the same molecule, the Potency result in [9], in test [12], in test [13] and in test [14] was “inactive” throughout. The Potency entry was “inactive and 61.1 µM (active)” in test [2]; 6.44 µM (active) and inactive in test [15]. In addition, the call in test [4], in [6] and in test [10] was inactive.

`CCCCN(CCO)CCCC`: the Potency result in test [17], in test [2], in test [20], in test [3], in test [5] and in test [19] was “inactive” in each case. The Potency entry in [7], in [8], in test [9], in [12] and in test [13] was “inactive” throughout. The result in [4], in test [10] and in [11] was inactive.

Turning to `CC(C)CCCCCCc1ccc(O)cc1`, the Potency entry in test [17], in test [5], in test [19], in test [7], in test [8] and in test [9] was “inactive” in each case. Further, the Potency result in test [13], in [14] and in test [15] was “inactive” in each case. In addition, the Potency in [2] is 62.2 µM (active); in test [3], 6.22 µM (active) and 61.1 µM (active); in test [18], 5.31 µM (active) and 1.56 µM (active) and 5.45 µM (active). For the same molecule, the molecule was classed as inactive in test [4], in [6], in test [10] and in test [11].

As to `CN(C)c1ccc(C(=C2C=CC(=[N+](C)C)C=C2)c2ccccc2)cc1`, the Potency result in test [17], in test [5], in test [19], in test [7], in test [8] and in test [9] was “inactive” in each case. Moreover, the Potency entry in test [13], in [14] and in [15] was “inactive” each time. The Potency in [2] was 23.7 µM (active) and 273 nM (active); in test [3], “inactive and 17.2 µM (active)”; in [18], 29.8 µM (active) and 77 nM (active). Further, the molecule was classed as inactive in test [4], in test [6], in test [10] and in [11].

Take `CO[Si](OC)(OC)c1ccccc1`: the Potency result in test [1], in test [2], in test [3], in [18], in [5] and in test [19] was “inactive” throughout. In addition, the Potency result in [7], in test [8], in test [9], in test [12], in [13] and in [14] was “inactive” in each case. In addition, the Potency result in test [15] and in test [16] was “inactive” in each case. Moreover, the result in [4] and in test [10] was inactive.
